PubChem BioAssay AID1159580 (chemical genetic matrix, 2015)
Out of some 5,500 compounds screened, about 2,000 (36%) were called active. Inconclusive results (about 18%) are left out. No stated cut-off is given here; in the data, active means normalized growth mostly below about 0.91 (no sharp cut-off); inconclusive means no clear call, values can overlap the other calls; inactive means mostly above about 0.92. Some of the results follow.

Assay: chemical genetic growth profiling, strain panel (AID 1159580);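 further: tested at 20 µM; growth read once vehicle control cultures reached saturation at 30 °C; 1 = growth at the plate median or of vehicle wells; lower values mean less growth of the strain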
Conditions: growth OD
[1] = S. cerevisiae deletion strains, locus YAL013W, strain DEP1, hits give low values
[2] = S. cerevisiae deletion strains, locus YBR229C, strain ROT2, hits give low values
[3] = S. cerevisiae deletion strains, locus YDL101C, strain DUN1, hits give low values
[4] = S. cerevisiae deletion strains, locus YDL134C, strain PPH21, hits give low values
[5] = S. cerevisiae deletion strains, locus YDR150W, strain NUM1, hits give low values
[6] = S. cerevisiae deletion strains, locus YEL061C, strain CIN8, hits give low values
[7] = S. cerevisiae deletion strains, locus YGR078C, strain PAC10, hits give low values
[8] = S. cerevisiae deletion strains, locus YHR030C, strain SLT2, hits give low values
[9] = S. cerevisiae deletion strains, locus YHR087W, strain rtc3, hits give low values
[10] = S. cerevisiae deletion strains, locus YJR043C, strain POL32, hits give low values
[11] = S. cerevisiae deletion strains, locus YJR075W, strain HOC1, hits give low values
[12] = S. cerevisiae deletion strains, locus YLR039C, strain RIC1, hits give low values
[13] = S. cerevisiae deletion strains, locus YLR058C, strain SHM2 (second series), hits give low values
[14] = S. cerevisiae deletion strains, locus YLR085C, strain ARP6, hits give low values
[15] = S. cerevisiae deletion strains, locus YLR262C, strain YPT6, hits give low values
[16] = S. cerevisiae deletion strains, locus YML094W, strain GIM5, hits give low values
[17] = S. cerevisiae deletion strains, locus YMR219W, strain ESC1, hits give low values
[18] = S. cerevisiae deletion strains, locus YMR263W, strain SAP30, hits give low values
[19] = S. cerevisiae deletion strains, locus YMR307W, strain GAS1, hits give low values
[20] = S. cerevisiae deletion strains, locus YNL153C, strain GIM3, hits give low values
[21] = S. cerevisiae deletion strains, locus YNL298W, strain CLA4 (second series), hits give low values
[22] = S. cerevisiae deletion strains, locus YNL322C, strain KRE1, hits give low values
[23] = S. cerevisiae deletion strains, locus YNR030W, strain Alg12, hits give low values
[24] = S. cerevisiae deletion strains, locus YPL055C, strain LGE1, hits give low values
[25] = S. cerevisiae deletion strains, locus YPL241C, strain CIN2, hits give low values
[26] = S. cerevisiae deletion strains, locus YPR135W, strain CTF4, hits give low values

Measured: normalized growth

CCSc1nnc(N)s1
inactive: [1] 1.02 | [2] 1.01 | [3] 1.01 | [4] 1.01 | [5] 1 | [6] 0.996 | [7] 1.01 | [8] 1.05 | [9] 1.01 | S. cerevisiae deletion strains, locus YJL187C, strain SWE1, hits give low values 1.01 | [10] 1 | [11] 0.994 | [12] 1.01 | [13] 1.01 | [14] 0.999 | [15] 1.05 | [16] 0.995 | [17] 1.01 | [18] 1 | [19] 0.981 | S. cerevisiae deletion strains, locus YNL128W, strain TEP1, hits give low values 1.01 | [20] 0.997 | [21] 0.995 | [22] 1.02 | [23] 1.01 | [24] 0.997 | [25] 1.01 | [26] 1.11 | S. cerevisiae strains, strain wild type, hits give low values 1.01

N#CC(C#N)=C/C=C(/Sc1ccc(F)c(Cl)c1)c1ccc(Cl)cc1
inactive: S. cerevisiae deletion strains, locus YAR019C, strain CDC15, hits give low values 0.937 | S. cerevisiae deletion strains, locus YBL105C, strain PKC1, hits give low values 0.948 | S. cerevisiae deletion strains, locus YBR135W, strain CKS1, hits give low values 0.943 | S. cerevisiae deletion strains, locus YBR136W, strain MEC1, hits give low values 0.949 | S. cerevisiae deletion strains, locus YBR160W, strain CDC28, hits give low values 0.958 | S. cerevisiae deletion strains, locus YDL017W, strain CDC7, hits give low values 0.961 | S. cerevisiae deletion strains, locus YDL028C, strain MPS1, hits give low values 0.949 | [3] 0.961 | S. cerevisiae deletion strains, locus YDL108W, strain KIN28, hits give low values 0.947 | S. cerevisiae deletion strains, locus YDL132W, strain cdc53, hits give low values 0.942 | S. cerevisiae deletion strains, locus YDL214C, strain PRR2, hits give low values 0.891 | S. cerevisiae deletion strains, locus YDR052C, strain DBF4, hits give low values 0.956 | S. cerevisiae deletion strains, locus YDR054C, strain cdc34, hits give low values 0.943 | S. cerevisiae deletion strains, locus YDR226W, strain ADK1, hits give low values 0.964 | S. cerevisiae deletion strains, locus YDR477W, strain SNF1, hits give low values 0.839 | S. cerevisiae deletion strains, locus YER123W, strain YCK3, hits give low values 0.822 | S. cerevisiae deletion strains, locus YER133W, strain GLC7, hits give low values 0.872 | S. cerevisiae deletion strains, locus YFL009W, strain cdc4, hits give low values 0.943 | S. cerevisiae deletion strains, locus YFL029C, strain CAK1, hits give low values 0.951 | S. cerevisiae deletion strains, locus YFR003C, strain YPI1, hits give low values 0.951 | S. cerevisiae deletion strains, locus YFR019W, strain FAB1, hits give low values 0.95 | S. cerevisiae deletion strains, locus YFR028C, strain CDC14, hits give low values 0.949 | S. cerevisiae deletion strains, locus YGR040W, strain KSS1, hits give low values 0.823 | S. cerevisiae deletion strains, locus YGR052W, strain FMP48, hits give low values 0.81 | S. cerevisiae deletion strains, locus YGR092W, strain DBF2, hits give low values 0.759 | S. cerevisiae deletion strains, locus YHR079C, strain IRE1, hits give low values 0.806 | S. cerevisiae deletion strains, locus YHR082C, strain KSP1, hits give low values 0.839 | S. cerevisiae deletion strains, locus YHR205W, strain SCH9, hits give low values 0.608 | S. cerevisiae deletion strains, locus YIL147C, strain SLN1, hits give low values 0.951 | S. cerevisiae deletion strains, locus YJL095W, strain BCK1, hits give low values 0.69 | S. cerevisiae deletion strains, locus YJL128C, strain PBS2, hits give low values 0.896 | S. cerevisiae deletion strains, locus YJL157C, strain FAR1, hits give low values 0.892 | S. cerevisiae deletion strains, locus YJR016C, strain ILV3, hits give low values 0.937 | S. cerevisiae deletion strains, locus YJR066W, strain TOR1 (second series), hits give low values 0.748 | S. cerevisiae deletion strains, locus YJR066W, strain TOR1, hits give low values 0.781 | S. cerevisiae deletion strains, locus YKL048C, strain ELM1, hits give low values 0.932 | S. cerevisiae deletion strains, locus YKL067W, strain YNK1, hits give low values 0.888 | S. cerevisiae deletion strains, locus YKL101W, strain HSL1, hits give low values 0.834 | S. cerevisiae deletion strains, locus YKL193C, strain SDS22, hits give low values 0.947 | S. cerevisiae deletion strains, locus YKL203C, strain TOR2, hits give low values 0.87 | S. cerevisiae deletion strains, locus YLR133W, strain CKI1, hits give low values 0.906 | S. cerevisiae deletion strains, locus YLR403W, strain SFP1, hits give low values 0.753 | S. cerevisiae deletion strains, locus YML070W, strain DAK1, hits give low values 0.855 | S. cerevisiae deletion strains, locus YMR001C, strain CDC5, hits give low values 0.944 | S. cerevisiae deletion strains, locus YMR205C, strain PFK2 (second series), hits give low values 0.89 | S. cerevisiae deletion strains, locus YMR277W, strain FCP1, hits give low values 0.941 | S. cerevisiae deletion strains, locus YNL006W, strain LST8, hits give low values 0.976 | S. cerevisiae deletion strains, locus YNL020C, strain ARK1, hits give low values 0.884 | S. cerevisiae deletion strains, locus YNL161W, strain CBK1, hits give low values 0.96 | S. cerevisiae deletion strains, locus YNL183C, strain NPR1, hits give low values 0.749 | S. cerevisiae deletion strains, locus YNL207W, strain RIO2, hits give low values 0.938 | S. cerevisiae deletion strains, locus YNL222W, strain SSU72, hits give low values 0.955 | S. cerevisiae deletion strains, locus YNL307C, strain MCK1 (second series), hits give low values 0.711 | S. cerevisiae deletion strains, locus YOL078W, strain AVO1, hits give low values 0.94 | S. cerevisiae deletion strains, locus YOL136C, strain PFK27, hits give low values 0.879 | S. cerevisiae deletion strains, locus YOR061W, strain CKA2, hits give low values 0.827 | S. cerevisiae deletion strains, locus YOR119C, strain RIO1, hits give low values 0.876 | S. cerevisiae deletion strains, locus YOR231W, strain MKK1, hits give low values 0.781 | S. cerevisiae deletion strains, locus YOR329C, strain SCD5, hits give low values 0.956 | S. cerevisiae deletion strains, locus YPL031C, strain PHO85, hits give low values 0.758 | S. cerevisiae deletion strains, locus YPL153C, strain RAD53, hits give low values 0.856 | S. cerevisiae deletion strains, locus YPL204W, strain HRR25, hits give low values 0.856 | S. cerevisiae deletion strains, locus YPL209C, strain IPL1, hits give low values 0.954 | S. cerevisiae deletion strains, locus YPL256C, strain CLN2, hits give low values 0.877 | S. cerevisiae deletion strains, locus YPR025C, strain CCL1, hits give low values 0.956 | S. cerevisiae deletion strains, locus YPR106W, strain ISR1, hits give low values 0.957 | S. cerevisiae deletion strains, locus YPR111W, strain DBF20, hits give low values 0.944 | S. cerevisiae deletion strains, strain NNK1, hits give low values 0.946 | S. cerevisiae deletion strains, strain TSCII, hits give low values 0.945
active: [8] 0.741 | S. cerevisiae deletion strains, locus YLR113W, strain HOG1, hits give low values 0.632

CN(C)C=Nc1nnc(Sc2ncccc2[N+](=O)[O-])s1
inactive: [1] 0.999 | [2] 1 | S. cerevisiae deletion strains, locus YCL061C, strain MRC1, hits give low values 1.01 | [3] 1.01 | [4] 1.01 | [5] 0.987 | [6] 0.995 | [7] 1 | S. cerevisiae deletion strains, locus YGR229C, strain SMI1, hits give low values 0.992 | [8] 1 | [9] 1.01 | [10] 0.985 | [11] 0.997 | [12] 1.03 | [13] 1 | [14] 1.06 | [15] 1.03 | [16] 1.01 | [17] 1.01 | [18] 0.995 | [19] 0.983 | [20] 0.977 | [21] 1.06 | [22] 1.02 | [23] 1.04 | S. cerevisiae deletion strains, locus YOL006C, strain TOP1, hits give low values 1.01 | [24] 0.988 | [25] 1.02 | [26] 1.06
